We go through 30 molecules from PubChem BioAssay AID743279 (National Center for Advancing Translational Sciences (NCATS), 2014).

In all, about 360,000 compounds went through this assay and about 17,000 (4.7%) were called active. Inconclusive results (about 5%) are left out. Rule as the data show it: active = activity change below about -50%; inconclusive = mostly about -30% to -49%; inactive = weaker than that. The full list was thinned out, with actives kept by preference.
% is scaled to controls: 0 for no effect and ±100 for the full control effect.

The assay is described as follows: qHTS for Inhibitors of Inflammasome Signaling: IL-1-beta AlphaLISA Primary Screen. The conditions noted are these: THP-1 LPS/ATP IL-1B secretion, 16 h; at 57.5 µM, stronger effect = lower value. The method in brief:
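THP-1 cells pretreated 1 hr with compounds (up to 57.5 uM final), then stimulated with LPS (250 ng/mL final) plus ATP (1.25 mM final); secreted IL-1B measured by AlphaLISA after 16 hr, decreased signal indicating inhibition.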
A general note: Quantitative high-throughput screening tests each substance at several concentrations.
With `Cc1cccc(NC(=O)c2ccc(COc3ccccc3[N+](=O)[O-])o2)n1`, the activity change is 6.94% (inactive). Turning to `CCOC(=O)C1=C(C)c2ccccc2OC1(C)C(=O)OCC` (stereo not given), the activity change is 41.5% (inactive). The value for `O=C(NOCc1ccccc1)c1cccc([N+](=O)[O-])c1` was -14.2% (inactive); that for `Clc1ccc(-n2nnnc2CN2CCCCC2)cc1Cl` was 9.91% (inactive). In the case of `Nc1nc(Nc2ccccc2F)nc(NC2CCCCC2)c1[N+](=O)[O-]`, the activity change is -71.1% (active).

In the case of `O=C(Nc1ccc(N2CCN(C(=O)c3ccccc3)CC2)c(Cl)c1)c1ncn[nH]1`, the activity change was -4.07% (inactive). `Cc1noc(C)c1/C=N/Nc1ccc2ccccc2n1`: the activity change was -70.6% (active). For `Cc1ccc2c(c1)c1ncnc(N3CCc4ccccc4C3)c1n2C` the value was -19.9% (inactive).

For the molecule `O=C(O)c1ccc(NC(=O)c2cn(-c3ccccc3)nc2-c2ccc(Cl)cc2)cc1`, the activity change is -53.3% (active).

For `CC1(C(=O)O)CCN1C(=O)/C=C/c1ccccc1` (stereo not given), the activity change was 23.5% (inactive). For `C[C@H]1CN([C@@H](C)CO)C(=O)CCCn2cc(nn2)CO[C@@H]1CN(C)S(=O)(=O)c1ccccc1C#N` the value was 4.98% (inactive); for `COc1ccc(C/C(C)=N/NC(=O)c2cc(C)oc2C)cc1`, -3.42% (inactive).

In the case of `C[C@H]1Cn2cnc(C(=O)N[C@@H](Cc3c[nH]c4ccccc34)C(=O)OC(C)(C)C)c2C(=O)N1`, the activity change is 33.4% (inactive). On to `O=C1CCNCCN1[C@H](CO)Cc1ccccc1`, for which the activity change is 17.5% (inactive). The value for `CCOC(=O)c1[nH]ncc1CN1CCCC(C(=O)c2ccc(OC)cc2C)C1` (stereo not given) was 0% (inactive); that for `Cc1ccsc1/C=C1\SC(N2CCOCC2)=NC1=O` was -26% (inactive). As to `Cc1nn(-c2ccccc2)c(C)c1NC(=O)CCl`, the activity change was -95% (active). The value for `O=C(Cn1nnc(N2CCCCC2)n1)c1ccc(Cl)c(Cl)c1` was -1.15% (inactive); that for `Clc1cccc(Cc2c(-c3cccc(Cl)c3)nc3ccc(Cl)cn23)c1` was 64.9% (inactive); that for `COc1ccc(CC(=O)Nc2ccccc2NC(=O)c2ccco2)cc1OC` was 12.9% (inactive). Regarding `Cc1ccc(C(=O)C[n+]2cc(-c3ccccc3)n3c2CCCCC3)cc1`, the activity change was -83.1% (active). For `Cc1onc(-c2c(F)cccc2Cl)c1C(=O)Nc1cccc(S(=O)(=O)N2CCCCC2)c1` the value was -19.9% (inactive).

Take `O=C(CC(O)(C(F)(F)F)C(F)(F)F)Nc1ccc(Cl)c(Cl)c1`: the activity change is -71.8% (active). For `CN(C)CCN(C(=O)CN1C(=O)c2ccccc2C1=O)c1nc2cc3c(cc2s1)OCCO3` the value was 10% (inactive); for `Cc1cc(N2CCN(c3ccc(F)cc3)CC2)n2ncnc2n1`, -4.74% (inactive). For `Cc1ccc(F)c(S(=O)(=O)NC(=O)C2(C)CCN2C(=O)c2ccco2)c1` (stereo not given) the value was 24% (inactive); for `CCOc1ccccc1NC(=O)Cn1ncc2ccc([N+](=O)[O-])cc21`, 10.8% (inactive). In the case of `Cc1ccc2nc(-c3ccccc3)c(CC3CCCCC3)n2c1`, the activity change is -0.767% (inactive). As to `O=C(CN1C(=O)NC2(CCCCCCC2)C1=O)NCc1ccc(F)cc1`, the activity change was -15.9% (inactive). On to `COc1ccc(N2CC(C(=O)NCCN3C(=O)S/C(=C\c4cccnc4)C3=O)CC2=O)c(OC)c1` (stereo not given), for which the activity change was -26.5% (inactive).
